Active and inactive are the calls of the source. Unless noted, how the calls were made is not given here.
Legend:
[1] = test system: Wnt5a (protein binding on small-molecule microarray); assay: small molecules binding Wnt5a protein – biophysical, small-molecule microarray, 635/667 nm fluorescence, primary screen (AID 1142); details: 635 nm fluorescence, higher = more signal;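 further: fluorescence read at 667 nm with signal to noise per printed feature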
[2] = ATP-based viability of Huh7 replicon cells – cell-based, CellTiter-Glo luminescence, basal, 48 h, cytotoxicity control for HCV replication inhibitor project, primary screen (AID 1143); details: higher = more signal, called active from +8 up or from −8 down;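 further: Huh7 hepatoma cells carrying a hepatitis C replication reporter with no stimulus; test concentration not given here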
[3] = Pseudomonas biofilm growth suppression – PAO1 strain, BacTiter-Glo luminescence, LB-PBS, primary screen (AID 1144); details: P. aeruginosa PAO1 biofilm, 12 h, higher = more signal
[4] = basal CRE-LacZ reporter activity in PC12 – cell-based, unstimulated, primary screen (AID 1145); details: no forskolin, luminescence, 4.5 h, higher = more signal, called active from +8 up or from −8 down
[5] = forskolin-driven CRE-LacZ activity in PC12 – cell-based, CRE-LacZ reporter, forskolin-stimulated, primary screen (AID 1146); details: luminescence, 4.5 h, higher = more signal, called active from +8 up or from −8 down;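 further: PC12 cells with 6xCRE LacZ reporter stimulated by forskolin 10 µM; beta-galactosidase reporter signal reflecting CREB driven transcription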
[6] = target: Streptavidin (Streptomyces avidinii) (UniProt P22629); assay: compounds binding control protein streptavidin – biophysical, small-molecule microarray, 635/667 nm fluorescence, artefact control for SMM compound annotation, primary screen (AID 1147); details: higher = more signal;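 further: signal reflects streptavidin binding to arrayed compounds as a control protein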
[7] = probe aInhba binding on compound microarray – biochemical, small-molecule microarray, 635/667 nm fluorescence, primary screen (AID 1148); details: higher = more signal;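 further: score merges 667nm spot fluorescence with signal-to-noise for antibody binding to printed compounds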
Torsin-1A (Homo sapiens) [8] = target: Torsin-1A (Homo sapiens) (UniProt O14656); assay: TOR1A wild-type binding on microarray – cell lysate, small-molecule microarray, lysate, 635/667 nm, primary screen (AID 1149); details: COS7 hTOR1A-WT lysate, 635 nm fluorescence, higher = more signal
Torsin-1A (Homo sapiens) [9] = target: Torsin-1A (Homo sapiens) (UniProt O14656); assay: torsin A mutant lysate binding on microarrays – cell lysate, small-molecule microarray, COS7 lysate, 635/667 nm fluorescence, primary screen (AID 1150); details: COS7 hTOR1A mutant lysate, 635 nm fluorescence, higher = more signal;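 further: score pools 667 nm emission and signal to noise measuring lysate protein binding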
[10] = test system: Sonic hedgehog protein (Shh); assay: Sonic hedgehog microarray binding compounds – biochemical, small-molecule microarray, 635/667 nm fluorescence, primary screen (AID 1151); details: 635 nm fluorescence, higher = more signal;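 further: Shh protein binding to compounds spotted on small-molecule microarray slides; score combines spot fluorescence intensity with signal-to-noise across triplicate slides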

Sequence of Streptavidin (Streptomyces avidinii) (P22629 whole entry, looked up): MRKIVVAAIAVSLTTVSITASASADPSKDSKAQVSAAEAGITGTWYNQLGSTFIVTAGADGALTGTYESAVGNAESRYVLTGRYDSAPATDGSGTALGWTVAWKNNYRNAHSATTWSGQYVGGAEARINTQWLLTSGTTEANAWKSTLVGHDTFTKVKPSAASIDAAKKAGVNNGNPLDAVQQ
Sequence of Torsin-1A (Homo sapiens) (O14656 whole entry, looked up): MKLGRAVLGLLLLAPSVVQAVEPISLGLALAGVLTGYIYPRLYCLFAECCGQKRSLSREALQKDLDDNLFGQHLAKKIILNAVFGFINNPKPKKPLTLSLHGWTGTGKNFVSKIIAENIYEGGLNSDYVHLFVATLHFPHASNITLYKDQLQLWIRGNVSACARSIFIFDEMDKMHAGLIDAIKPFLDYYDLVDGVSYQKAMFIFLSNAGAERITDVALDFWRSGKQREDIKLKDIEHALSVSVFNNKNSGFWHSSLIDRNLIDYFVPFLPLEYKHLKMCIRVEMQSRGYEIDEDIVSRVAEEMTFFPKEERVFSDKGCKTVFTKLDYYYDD

## COCCCNC(=O)[C@@]1(C)c2ccccc2C(=O)N(C(C)C)[C@H]1c1ccc(CO)cc1
[1]
  composite z-score: 0.292
[2]
  z-score: 0.169 (inactive)
[3]
  z-score: 0.0334 (inactive)
[4]
  z-score: 0.234 (inactive)
[5]
  z-score: 0.174 (inactive)
[6]
  composite z-score: 0.889
[7]
  composite z-score: 0.143
Torsin-1A (Homo sapiens) [8]
  composite z-score: -0.277
Torsin-1A (Homo sapiens) [9]
  composite z-score: 0.776
[10]
  composite z-score: 1.38

## C[C@H]1NC(=O)[C@@]23C(=O)N[C@@H](Cc4ccccc4)C2[C@H](C)[C@@]2(C)O[C@H]2C3/C=C/C/C=C\CNC(=O)[C@@H]2CCCN2C1=O (stereo not given in full)
[1]
  composite z-score: 0.168
[2]
  z-score: -0.0568 (inactive)
[3]
  z-score: -0.545 (inactive)
[4]
  z-score: 1.03 (inactive)
[5]
  z-score: 0.647 (inactive)
[6]
  composite z-score: 0.301
[7]
  composite z-score: -0.0589
Torsin-1A (Homo sapiens) [8]
  composite z-score: 0.396
Torsin-1A (Homo sapiens) [9]
  composite z-score: -0.103
[10]
  composite z-score: 1.73

## CC(CO)N1C(=O)[C@@H]2C3C(=O)OCCC/C=C\[C@H]3OC23C=CCN(C(C)(C)C)C(=O)[C@@H]13 (stereo not given in full)
[1]
  composite z-score: -0.221
[2]
  z-score: 0.559 (inactive)
[3]
  z-score: -0.818 (inactive)
[4]
  z-score: -0.488 (inactive)
[5]
  z-score: 0.636 (inactive)
[6]
  composite z-score: -0.221
[7]
  composite z-score: -0.128
Torsin-1A (Homo sapiens) [8]
  composite z-score: 1.17
Torsin-1A (Homo sapiens) [9]
  composite z-score: 2.21
[10]
  composite z-score: 0.777

## CC(C)C(=C=CC[C@H](O)c1ccc(OCCO)cc1)CCO
[1]
  composite z-score: 0.803
[2]
  z-score: -1.97 (inactive)
[3]
  z-score: -0.596 (inactive)
[4]
  z-score: 3.49 (inactive)
[5]
  z-score: 0.36 (inactive)
[6]
  composite z-score: 0.0996
[7]
  composite z-score: -0.179
Torsin-1A (Homo sapiens) [8]
  composite z-score: 1.37
Torsin-1A (Homo sapiens) [9]
  composite z-score: 0.653
[10]
  composite z-score: 2.05

## C=CC1(C(=O)OC)CC=C(C(=O)OC)CC1 (stereo not given)
[1]
  composite z-score: 0.181
[2]
  z-score: -1.3 (inactive)
[3]
  z-score: 0.132 (inactive)
[4]
  z-score: 0.332 (inactive)
[5]
  z-score: 0.0857 (inactive)
[6]
  composite z-score: 0.596
[7]
  composite z-score: -0.154
Torsin-1A (Homo sapiens) [8]
  composite z-score: 0.226
Torsin-1A (Homo sapiens) [9]
  composite z-score: 0.823
[10]
  composite z-score: 0.434

## C=C[C@H](C)[C@@H](OC(=O)Nc1ccc(OC)cc1)c1ccc(O)c2ccccc12
[1]
  composite z-score: 0.198
[2]
  z-score: -6 (inactive)
[3]
  z-score: -0.899 (inactive)
[4]
  z-score: 0.804 (inactive)
[5]
  z-score: 0.819 (inactive)
[6]
  composite z-score: -0.387
[7]
  composite z-score: -0.206
Torsin-1A (Homo sapiens) [8]
  composite z-score: 0.308
Torsin-1A (Homo sapiens) [9]
  composite z-score: 0.422
[10]
  composite z-score: 1.36

## O=C(c1ccccc1)N1C(=O)[C@]2(COC(c3ccc(OCCCO)cc3)=N2)Cc2ccccc21
[1]
  composite z-score: 0.363
[2]
  z-score: -3.03 (inactive)
[3]
  z-score: -0.382 (inactive)
[4]
  z-score: 1.03 (inactive)
[5]
  z-score: 0.822 (inactive)
[6]
  composite z-score: 0.532
[7]
  composite z-score: 0.249
Torsin-1A (Homo sapiens) [8]
  composite z-score: 0.273
Torsin-1A (Homo sapiens) [9]
  composite z-score: 0.87
[10]
  composite z-score: 0.658

## C=C(/C(=C/C[C@H](OC(C)=O)c1ccccc1OCCO)c1cnc2ccccc2c1)C(C)C
[1]
  composite z-score: 0.025
[2]
  z-score: -1.61 (inactive)
[3]
  z-score: 0.445 (inactive)
[4]
  z-score: 4.98 (inactive)
[5]
  z-score: 1.49 (inactive)
[6]
  composite z-score: 0.533
[7]
  composite z-score: 0.0543
Torsin-1A (Homo sapiens) [8]
  composite z-score: 0.316
Torsin-1A (Homo sapiens) [9]
  composite z-score: 0.0233
[10]
  composite z-score: 1.09

## C[C@H]1C2[C@H](Cc3ccccc3)NC(=O)[C@]23C(=O)N[C@H](Cc2ccccc2)C(=O)N2CCC[C@H]2C(=O)NC/C=C\C/C=C/C3[C@@H]2O[C@]12C (stereo not given in full)
[1]
  composite z-score: 0.072
[2]
  z-score: -0.832 (inactive)
[3]
  z-score: -1.44 (inactive)
[4]
  z-score: 0.403 (inactive)
[5]
  z-score: -0.399 (inactive)
[6]
  composite z-score: 0.206
[7]
  composite z-score: -0.126
Torsin-1A (Homo sapiens) [8]
  composite z-score: 0.221
Torsin-1A (Homo sapiens) [9]
  composite z-score: 0.44
[10]
  composite z-score: 0.639

## NC(=O)N1C(=O)C2C(C1=O)C1C=C(c3ccc(CO)cc3)C2C(c2cccs2)N1Cc1cccc(OC(F)(F)F)c1 (stereo not given)
[1]
  composite z-score: 0.24
[2]
  z-score: -3.63 (inactive)
[3]
  z-score: 0.945 (inactive)
[4]
  z-score: 1.08 (inactive)
[5]
  z-score: -1.58 (inactive)
[6]
  composite z-score: 0.514
[7]
  composite z-score: 0.29
Torsin-1A (Homo sapiens) [8]
  composite z-score: 0.635
Torsin-1A (Homo sapiens) [9]
  composite z-score: 0.522
[10]
  composite z-score: 0.235

## O=C(c1ccccc1)N1Cc2ccccc2C[C@@]2(COC(c3ccc(OCCCO)cc3)=N2)C1=O
[1]
  composite z-score: 0.406
[2]
  z-score: -1.71 (inactive)
[3]
  z-score: -0.0668 (inactive)
[4]
  z-score: 2.72 (inactive)
[5]
  z-score: -0.152 (inactive)
[6]
  composite z-score: 0.298
[7]
  composite z-score: 0.167
Torsin-1A (Homo sapiens) [8]
  composite z-score: 0.655
Torsin-1A (Homo sapiens) [9]
  composite z-score: 0.787
[10]
  composite z-score: 1.33

## CC(C)NC(=O)[C@@]1(C)c2ccccc2C(=O)N(Cc2cc(C(F)(F)F)cc(C(F)(F)F)c2)[C@H]1c1ccc(CO)cc1
[1]
  composite z-score: -0.533
[2]
  z-score: -3.78 (inactive)
[3]
  z-score: 1.03 (inactive)
[4]
  z-score: 0.648 (inactive)
[5]
  z-score: -0.405 (inactive)
[6]
  composite z-score: -0.417
[7]
  composite z-score: -0.269
Torsin-1A (Homo sapiens) [8]
  composite z-score: -0.979
Torsin-1A (Homo sapiens) [9]
  composite z-score: -0.723
[10]
  composite z-score: -0.328

## COCCOC(=O)N1C(=O)[C@@]2(c3ccccc31)[C@H](c1ccc(O)cc1)N1[C@H](c3ccccc3)[C@H](c3ccccc3)OC(=O)[C@H]1[C@@H]2C(=O)Nc1nc2ccccc2s1
[1]
  composite z-score: 0.243
[2]
  z-score: -1.67 (inactive)
[3]
  z-score: 0.272 (inactive)
[4]
  z-score: -0.467 (inactive)
[5]
  z-score: 2.42 (inactive)
[6]
  composite z-score: 0.795
[7]
  composite z-score: 0.225
Torsin-1A (Homo sapiens) [8]
  composite z-score: 0.514
Torsin-1A (Homo sapiens) [9]
  composite z-score: 1.23
[10]
  composite z-score: 1.13

From PubChem BioAssay
